Test results: the supplement of paper PMC10849652
About 7,900 targets were measured; listed, in parts, are those with a hit and a random draw of the rest. About 0.6% of all pairs of compound and target were hits.

Legend:
Test in all cases: log2 fold change, soluble protein after heating vs DMSO (PISA); higher = thermal stabilisation; K562 cells, 10 uM, 30 min; active = over 0.2 and 3.5 SD of the protein, either way, in both replicates (recomputed)
[1] = compound: CC[C@@H]1C(=O)N(C)c2cnc(Nc3ccc(C(=O)N[C@H]4CC[C@H](N5CCN(CC6CC6)CC5)CC4)cc3OC)nc2N1C(C)C [volasertib]
Outline: (§1)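 K562 cells (2×10^6 cells/mL) were treated with 10 μM compound for 30 min, and aliquots were heated for 3 min over 48°C-58°C. Pooled aliquots were extracted in PBS with 0.5% NP-40 at 4°C, and the supernatant after 21,000xg for 90 min was measured by TMTpro 16plex LC-MS/MS with channel sums equalised. Reported thermal stability, relative to control samples and from duplicates, is a log2 fold change.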

[2] = compound: CC[C@H](C)N1C=C(C2=C(C=C(C=C21)C3=CN=C(C=C3)N4CCNCC4)C(=O)NCC5=C(C=C(NC5=O)C)C)C
Outline: as §1

[3] = compound: CCn1c(C(=O)N(C2CC2)C2CC2)cc2c3c(ncn3C)c(Nc3cc(C)n(C)n3)nc21
Outline: as §1

[4] = compound: CN(C)CC(=O)Nc1ccc2[nH]c(=O)c3ccccc3c2c1
Outline: as §1

[5] = compound: CN1C2=C(C3=C1C(=O)N(N=C3)CC4=CC(=CC=C4)N)SC(=C2)S(=O)C
Outline: as §1

[6] = compound: CN1CCN(CCOc2cc(OC3CCOCC3)c3c(Nc4c(Cl)ccc5c4OCO5)ncnc3c2)CC1 [saracatinib]
Outline: as §1

[7] = compound: CN1CC[C@H](c2c(O)cc(O)c3c(=O)cc(-c4ccccc4Cl)oc23)[C@H](O)C1 [alvocidib]
Outline: as §1

[8] = compound: CN1CCc2c(c3ccccc3n2Cc2ccc(C(=O)NO)cc2)C1 [Tubastatin A]
Outline: as §1

[9] = compound: CNC(=O)C1=CC=CC=C1NC2=NC(=NC=C2Cl)NC3=C(C=C(C=C3)N4CCOCC4)OC
Outline: as §1

[10] = compound: CNC(=O)c1ccc(Nc2ncc(C(F)(F)F)c(NCc3nccnc3N(C)S(C)(=O)=O)n2)cc1 [defactinib]
Outline: as §1

[11] = compound: CNc1nc(-c2ccc3c(N)n[nH]c3c2)cc(N2C[C@@H](C(=O)NC3CCCCC3)CC[C@H]2C)n1
Outline: as §1

[12] = compound: COC(=O)[C@H](CCSC)NC(=O)C1=C(C=C(C=C1)NC[C@H](CS)N)C2=CC=CC=C2
Outline: as §1

[13] = compound: CC[C@@H]1C(=O)N(C)c2cnc(Nc3ccc(C(=O)NC4CCN(C)CC4)cc3OC)nc2N1C1CCCC1
Outline: as §1

[14] = compound: CNCc1ccc(-c2[nH]c3cc(F)cc4c3c2CCNC4=O)cc1 [rucaparib]
Outline: as §1

[15] = compound: COC(=O)N[C@@H](C)CNc1nccc(-c2cn(C(C)C)nc2-c2cc(Cl)cc(NS(C)(=O)=O)c2F)n1 [encorafenib]
Outline: as §1

[16] = compound: CN1CCN(c2nc(C3=C(c4c[nH]c5ccccc45)C(=O)NC3=O)c3ccccc3n2)CC1 [sotrastaurin]
Outline: as §1

[17] = compound: CC[C@H](C)[C@@H](C(=O)N[C@@H]([C@@H](C)O)C(=O)N[C@@H](CC(C)C)C(=O)[C@]1(CO1)C)NC(=O)[C@H]([C@@H](C)CC)N(C)C(=O)C [epoxomicin]
Outline: as §1

[18] = compound: CCn1cc(-c2ccnc3[nH]c(-c4cccc(CN(C)C)c4)cc23)c(-c2ccc(NC(=O)N(C)C)cc2)n1
Outline: as §1

[19] = compound: CN(CCOC1=CC=C(C=C1)C[C@H]2C(=O)NC(=O)S2)C3=CC=CC=N3 (racemic) [rosiglitazone]
Outline: as §1

[20] = compound: CN1CCC(CNc2ccc3ncc(-c4cccc(OC(F)(F)F)c4)n3n2)CC1
Outline: as §1

Measured: log2 fold change

MRM2 (UniProt Q9UI43)
UniProt Q9UI43, sequence (Q9UI43 whole entry, looked up): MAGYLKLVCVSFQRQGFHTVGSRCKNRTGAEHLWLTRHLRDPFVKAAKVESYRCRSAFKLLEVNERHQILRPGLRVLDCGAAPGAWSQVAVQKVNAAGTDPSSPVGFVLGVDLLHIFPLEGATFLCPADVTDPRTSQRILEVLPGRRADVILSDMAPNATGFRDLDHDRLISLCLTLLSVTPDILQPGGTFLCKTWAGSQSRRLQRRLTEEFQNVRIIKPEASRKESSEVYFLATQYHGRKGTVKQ
inactive: [1] -0.083 | [2] 0.008 | [3] 0.065 | [4] -0.122 | [5] -0.042 | [6] 0.173 | [7] -0.364 | [8] -0.07 | [9] 0.033 | [10] -0.24 | [11] 0.004 | [12] 0.101

ORC3 (UniProt Q9UBD5)
UniProt Q9UBD5, sequence (Q9UBD5 whole entry, looked up): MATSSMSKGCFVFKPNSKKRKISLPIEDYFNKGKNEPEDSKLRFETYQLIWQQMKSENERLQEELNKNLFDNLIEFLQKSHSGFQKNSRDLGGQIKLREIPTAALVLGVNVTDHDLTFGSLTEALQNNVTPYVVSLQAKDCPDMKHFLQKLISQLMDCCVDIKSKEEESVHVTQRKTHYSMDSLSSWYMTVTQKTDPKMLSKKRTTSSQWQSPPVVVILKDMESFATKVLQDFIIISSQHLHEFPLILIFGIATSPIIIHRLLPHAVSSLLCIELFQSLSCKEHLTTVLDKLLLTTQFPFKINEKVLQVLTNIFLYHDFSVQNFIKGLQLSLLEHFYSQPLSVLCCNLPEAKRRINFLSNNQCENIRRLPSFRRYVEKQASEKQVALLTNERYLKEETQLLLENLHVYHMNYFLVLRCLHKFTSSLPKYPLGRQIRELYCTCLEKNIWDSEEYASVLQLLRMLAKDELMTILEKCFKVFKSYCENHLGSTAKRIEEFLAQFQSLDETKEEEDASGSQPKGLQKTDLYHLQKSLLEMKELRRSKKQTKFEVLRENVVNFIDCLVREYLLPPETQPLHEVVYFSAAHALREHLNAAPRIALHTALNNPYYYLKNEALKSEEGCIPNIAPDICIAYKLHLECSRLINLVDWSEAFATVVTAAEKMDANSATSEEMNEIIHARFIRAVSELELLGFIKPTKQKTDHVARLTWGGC
inactive: [13] -0.167 | [14] 0.061 | [15] 0.032

NEU3 isoform 2 (UniProt Q9UQ49)
inactive: [1] -0.158 | [3] -0.074 | [16] 0.004 | [9] 0.091

MPHOSPH8 isoform 2 (UniProt Q99549)
UniProt Q99549, sequence (Q99549 whole entry, looked up): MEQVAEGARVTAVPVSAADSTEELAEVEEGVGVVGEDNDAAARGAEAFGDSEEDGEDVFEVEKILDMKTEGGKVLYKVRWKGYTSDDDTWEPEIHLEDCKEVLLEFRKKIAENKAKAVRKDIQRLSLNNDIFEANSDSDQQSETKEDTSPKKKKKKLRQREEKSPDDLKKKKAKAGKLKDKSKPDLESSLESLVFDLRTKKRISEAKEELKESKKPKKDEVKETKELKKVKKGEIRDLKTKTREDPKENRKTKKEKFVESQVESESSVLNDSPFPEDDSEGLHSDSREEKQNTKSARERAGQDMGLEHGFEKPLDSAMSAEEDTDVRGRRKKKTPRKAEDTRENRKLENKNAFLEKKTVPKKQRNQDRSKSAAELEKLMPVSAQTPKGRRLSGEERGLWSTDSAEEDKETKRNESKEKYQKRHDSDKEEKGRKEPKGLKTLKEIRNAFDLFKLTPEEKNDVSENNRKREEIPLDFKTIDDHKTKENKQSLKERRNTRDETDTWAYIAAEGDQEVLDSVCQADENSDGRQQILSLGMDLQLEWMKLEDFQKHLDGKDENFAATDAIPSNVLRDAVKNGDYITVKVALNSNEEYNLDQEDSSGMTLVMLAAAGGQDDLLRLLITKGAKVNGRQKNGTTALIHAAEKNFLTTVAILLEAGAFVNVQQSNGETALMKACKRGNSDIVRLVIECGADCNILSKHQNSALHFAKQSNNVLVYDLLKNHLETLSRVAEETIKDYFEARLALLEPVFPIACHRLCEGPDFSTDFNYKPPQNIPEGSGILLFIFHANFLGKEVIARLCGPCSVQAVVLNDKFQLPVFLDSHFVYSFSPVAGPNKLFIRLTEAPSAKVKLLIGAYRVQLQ
inactive: [1] 0.012 | [17] 0.16 | [4] -0.093 | [5] 0.058 | [6] 0.088 | [16] 0.018 | [7] 0.005 | [8] 0 | [10] 0.015 | [11] -0.064 | [12] 0.013

NUMBL (UniProt Q9Y6R0)
inactive: [1] 0.019 | [2] 0.073 | [17] -0.01 | [3] 0.023 | [18] 0.007 | [4] -0.023 | [19] -0.051 | [5] 0.041 | [20] -0.259 | [6] -0.088 | [7] 0.07 | [9] 0.144 | [10] -0.101 | [11] -0.015 | [12] 0.098
active: [16] -0.412

MORC2 (UniProt Q9Y6X9)
active: [1] -0.8
inactive: [17] 0.118 | [3] -0.347 | [19] 0.106 | [9] 0.124

MXRA7 isoform 3 (UniProt P84157)
inactive: [1] -0.01

NECTIN2 isoform 2 (UniProt Q92692)
inactive: [13] 0.175 | [2] 0.106 | [17] -0.132 | [3] 0.05 | [18] -0.104 | [4] -0.063 | [19] -0.151 | [5] -0.146 | [20] 0.318 | [6] 0.188 | [16] 0.288 | [9] 0.062 | [10] 0.11 | [14] -0.039 | [11] 0.158 | [15] 0.077 | [12] 0.049

MT-ND2 (UniProt P03891)
UniProt P03891, sequence (P03891 whole entry, looked up): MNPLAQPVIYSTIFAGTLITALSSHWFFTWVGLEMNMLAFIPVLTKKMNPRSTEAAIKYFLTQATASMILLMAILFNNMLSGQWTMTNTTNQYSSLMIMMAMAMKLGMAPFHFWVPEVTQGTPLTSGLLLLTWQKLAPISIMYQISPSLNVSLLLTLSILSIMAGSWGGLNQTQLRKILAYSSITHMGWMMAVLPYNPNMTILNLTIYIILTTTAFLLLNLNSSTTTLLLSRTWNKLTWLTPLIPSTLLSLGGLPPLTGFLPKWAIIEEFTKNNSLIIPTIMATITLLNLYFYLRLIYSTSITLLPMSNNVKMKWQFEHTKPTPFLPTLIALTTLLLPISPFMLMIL
inactive: [1] -0.021 | [2] -0.113 | [3] -0.007 | [18] 0.106 | [4] 0.195 | [19] 0.04 | [5] -0.13 | [20] 0.033 | [6] -0.183 | [7] -0.321 | [8] -0.044 | [9] 0 | [10] -0.008 | [11] -0.295 | [12] 0.085

OAF (UniProt Q86UD1)
inactive: [3] -0.087 | [16] 0.139 | [9] 0.043

MLH1 (UniProt P40692)
UniProt P40692, sequence (P40692 whole entry, looked up): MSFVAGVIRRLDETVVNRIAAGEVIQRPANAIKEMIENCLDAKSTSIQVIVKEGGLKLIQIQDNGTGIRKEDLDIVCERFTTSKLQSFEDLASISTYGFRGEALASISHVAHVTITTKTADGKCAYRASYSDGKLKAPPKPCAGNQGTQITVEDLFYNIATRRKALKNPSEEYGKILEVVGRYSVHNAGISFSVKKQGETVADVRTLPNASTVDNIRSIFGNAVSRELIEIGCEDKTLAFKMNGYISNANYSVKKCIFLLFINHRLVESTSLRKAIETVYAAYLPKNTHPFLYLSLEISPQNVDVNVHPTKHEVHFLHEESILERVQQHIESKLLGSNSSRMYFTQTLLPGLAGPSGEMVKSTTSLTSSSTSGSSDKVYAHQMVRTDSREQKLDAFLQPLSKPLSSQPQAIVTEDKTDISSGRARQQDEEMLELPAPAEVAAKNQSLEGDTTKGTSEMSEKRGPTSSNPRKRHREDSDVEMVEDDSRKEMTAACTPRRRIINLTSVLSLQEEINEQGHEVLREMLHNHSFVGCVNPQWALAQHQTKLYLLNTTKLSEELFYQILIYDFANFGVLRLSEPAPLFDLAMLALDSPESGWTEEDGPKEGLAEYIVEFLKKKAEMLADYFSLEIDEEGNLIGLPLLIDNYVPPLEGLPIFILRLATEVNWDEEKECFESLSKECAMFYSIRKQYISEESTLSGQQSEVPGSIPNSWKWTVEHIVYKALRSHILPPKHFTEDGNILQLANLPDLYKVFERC
inactive: [1] -0.385 | [17] 0.11 | [18] 0.073 | [19] 0.264 | [5] 0.268 | [20] 0.112 | [6] -0.103 | [7] -0.235 | [8] 0.158 | [11] -0.168

NAP1L1 (UniProt B7Z9C2)
inactive: [13] -0.118 | [2] -0.008 | [3] -0.132 | [18] 0 | [4] -0.244 | [19] 0.146 | [5] -0.053 | [20] -0.152 | [6] -0.168 | [9] 0.041 | [10] -0.117 | [14] -0.041 | [11] -0.706 | [15] -0.114 | [12] -0.007

MSANTD2 (UniProt Q6P1R3)
UniProt Q6P1R3, sequence (Q6P1R3 whole entry, looked up): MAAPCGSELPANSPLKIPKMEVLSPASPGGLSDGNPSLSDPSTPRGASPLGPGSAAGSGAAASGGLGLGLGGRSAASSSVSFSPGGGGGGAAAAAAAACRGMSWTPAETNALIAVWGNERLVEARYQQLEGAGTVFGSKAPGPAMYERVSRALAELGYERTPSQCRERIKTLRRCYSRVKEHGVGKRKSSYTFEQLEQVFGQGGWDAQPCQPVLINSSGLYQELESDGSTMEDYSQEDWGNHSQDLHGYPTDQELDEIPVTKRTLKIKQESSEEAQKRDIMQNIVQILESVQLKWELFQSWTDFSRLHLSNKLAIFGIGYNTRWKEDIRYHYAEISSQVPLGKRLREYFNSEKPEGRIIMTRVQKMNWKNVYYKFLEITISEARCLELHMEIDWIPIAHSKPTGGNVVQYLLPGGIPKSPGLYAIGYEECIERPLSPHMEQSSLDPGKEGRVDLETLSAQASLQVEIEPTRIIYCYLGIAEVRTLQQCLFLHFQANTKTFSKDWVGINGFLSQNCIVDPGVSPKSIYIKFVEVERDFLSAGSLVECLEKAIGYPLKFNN
inactive: [13] -0.071 | [17] -0.273 | [4] 0.004 | [5] 0.13 | [6] -0.248 | [16] 0.105 | [8] 0.032 | [10] -0.113 | [14] -0.32 | [11] 0.03 | [15] -0.067 | [12] -0.01

NOLC1 isoform 3 (UniProt Q14978)
UniProt Q14978, sequence (Q14978 whole entry, looked up): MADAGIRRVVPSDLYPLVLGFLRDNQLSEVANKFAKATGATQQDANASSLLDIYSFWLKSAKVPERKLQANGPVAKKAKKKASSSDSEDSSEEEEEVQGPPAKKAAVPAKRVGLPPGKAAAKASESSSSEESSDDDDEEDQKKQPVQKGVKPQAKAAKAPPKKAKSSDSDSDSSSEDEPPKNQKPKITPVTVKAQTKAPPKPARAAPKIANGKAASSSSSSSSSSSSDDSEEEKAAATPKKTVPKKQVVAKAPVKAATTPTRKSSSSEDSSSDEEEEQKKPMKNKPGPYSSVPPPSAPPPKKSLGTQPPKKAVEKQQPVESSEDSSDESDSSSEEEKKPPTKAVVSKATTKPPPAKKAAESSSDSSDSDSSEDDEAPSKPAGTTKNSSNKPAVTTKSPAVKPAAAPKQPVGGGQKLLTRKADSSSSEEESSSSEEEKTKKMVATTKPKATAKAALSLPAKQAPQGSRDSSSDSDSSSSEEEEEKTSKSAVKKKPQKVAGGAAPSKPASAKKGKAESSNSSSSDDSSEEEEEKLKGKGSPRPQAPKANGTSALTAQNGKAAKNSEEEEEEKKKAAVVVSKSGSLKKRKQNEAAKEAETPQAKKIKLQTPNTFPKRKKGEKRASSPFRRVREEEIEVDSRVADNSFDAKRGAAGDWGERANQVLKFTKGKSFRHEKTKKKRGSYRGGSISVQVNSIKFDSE
inactive: [3] -0.275 | [7] 0.083 | [9] 0.018

OPHN1 (UniProt O60890)
inactive: [13] 0.036 | [2] -0.016 | [17] 0.043 | [3] -0.019 | [18] -0.143 | [19] 0.121 | [5] 0.108 | [20] -0.095 | [6] -0.033 | [16] 0.011 | [7] 0.094 | [8] -0.008 | [9] -0.036 | [14] -0.011 | [11] -0.01 | [15] 0.038

NCK1 (UniProt P16333)
active: [16] -0.521
inactive: [1] -0.306 | [2] 0.109 | [17] -0.053 | [3] -0.312 | [4] 0.044 | [19] 0.223 | [5] 0.027 | [6] -0.198 | [7] -0.005 | [8] 0.126 | [9] -0.071 | [10] -0.125 | [11] 0.158 | [12] -0.122

NIPSNAP2 (UniProt C9J7B1)
inactive: [19] -0.065 | [16] -0.073

NRGN (UniProt Q92686)
UniProt Q92686, sequence (Q92686 whole entry, looked up): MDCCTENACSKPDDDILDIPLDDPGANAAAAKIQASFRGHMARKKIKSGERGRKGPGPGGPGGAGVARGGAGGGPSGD
inactive: [1] 0.052 | [2] -0.088 | [17] 0.162 | [3] 0.021 | [18] 0.14 | [19] 0.127 | [20] -0.547 | [9] 0.01

MITF (UniProt O75030)
UniProt O75030, sequence (O75030 whole entry, looked up): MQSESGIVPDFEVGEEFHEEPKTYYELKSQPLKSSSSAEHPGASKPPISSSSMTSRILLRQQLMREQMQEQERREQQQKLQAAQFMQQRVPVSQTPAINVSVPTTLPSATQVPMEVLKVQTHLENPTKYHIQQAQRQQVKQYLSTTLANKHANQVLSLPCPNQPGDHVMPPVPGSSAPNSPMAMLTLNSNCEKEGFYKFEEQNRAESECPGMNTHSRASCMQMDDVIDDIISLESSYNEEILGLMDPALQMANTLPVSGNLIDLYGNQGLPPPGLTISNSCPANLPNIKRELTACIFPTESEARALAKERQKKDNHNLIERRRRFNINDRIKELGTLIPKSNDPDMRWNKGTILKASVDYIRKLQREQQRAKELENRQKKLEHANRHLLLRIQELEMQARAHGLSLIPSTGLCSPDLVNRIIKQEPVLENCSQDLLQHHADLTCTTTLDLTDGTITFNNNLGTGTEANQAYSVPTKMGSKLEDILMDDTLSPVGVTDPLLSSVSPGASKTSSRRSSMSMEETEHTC
inactive: [13] 0.014 | [2] 0.02 | [3] -0.051 | [18] 0.044 | [4] -0.231 | [20] -0.046 | [16] -0.08 | [9] 0.034 | [10] 0.111 | [14] -0.186 | [15] -0.058 | [12] 0.064

MOB3B (UniProt Q86TA1)
UniProt Q86TA1, sequence (Q86TA1 whole entry, looked up): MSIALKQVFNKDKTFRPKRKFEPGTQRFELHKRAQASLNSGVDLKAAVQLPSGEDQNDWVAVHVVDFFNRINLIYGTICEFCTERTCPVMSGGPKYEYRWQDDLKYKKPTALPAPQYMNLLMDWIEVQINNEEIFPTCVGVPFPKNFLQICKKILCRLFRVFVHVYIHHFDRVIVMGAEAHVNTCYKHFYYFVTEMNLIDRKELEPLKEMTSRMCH
active: [1] -0.633
inactive: [2] -0.045 | [3] 0.149 | [18] -0.016 | [4] 0.034 | [19] 0.202 | [20] -0.159 | [7] -0.428 | [8] -0.03 | [9] -0.324 | [10] -0.252 | [12] 0.078

PACRGL (UniProt Q8N7B6)
inactive: [16] -0.075

NA, A0A2R8Y3M9
inactive: [1] -0.134 | [2] 0.014 | [18] -0.015 | [19] 0.117 | [5] 0.376 | [20] 0.005 | [6] 0.171 | [16] 0.191 | [7] 0.214 | [11] -0.04
